Measured values taken from PubChem BioAssay AID1159580 (chemical genetic matrix, 2015).
“And” between values parts separate entries of the source, which are not always exact repeats. Equal entries are not always repeated. The campaign covered roughly 5,500 compounds. About 2,000 (36%) were called active. Not shown: some 18% with an inconclusive outcome. No stated cut-off is given here; in the data, active means normalized growth mostly below about 0.91 (no sharp cut-off); inconclusive means no clear call, values can overlap the other calls; inactive means mostly above about 0.92. This is one part of the list.

Experiment: chemical genetic growth profiling, strain panel (AID 1159580);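 further: tested at 20 µM; growth read once vehicle control cultures reached saturation at 30 °C; 1 = growth at the plate median or of vehicle wells; lower values mean less growth of the strain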
Settings: S. cerevisiae deletion strains, growth OD

Measured: normalized growth

CC1=C2C(O)C(=O)OC3CC4C(C)(C)C(=O)C=C[C@]4(C)C(CC1)[C@]23C (stereo partly specified)
inactive: locus YAL021C, strain ccr4, active compounds read low 1.01 | locus YAL026C, strain drs2, active compounds read low 1.02 | locus YAL030W, strain snc1, active compounds read low 1.01 | locus YBL061C, strain skt5, active compounds read low 1.01 | locus YBR009C, strain hhf1, active compounds read low 1 | locus YBR021W, strain FUR4, active compounds read low 0.994 | locus YBR023C, strain chs3, active compounds read low 1.02 | locus YBR171W, strain sec66, active compounds read low 1.01 | locus YBR229C, strain ROT2, active compounds read low 1.02 | locus YBR231C, strain swc5, active compounds read low 1 | locus YBR279W, strain paf1, active compounds read low 1 | locus YCL011C, strain gbp2, active compounds read low 1.01 | locus YCL016C, strain dcc1, active compounds read low 1.01 | locus YCL029C, strain bik1, active compounds read low 1 | locus YCL061C, strain MRC1, active compounds read low 1 | locus YCL069W, strain vba3, active compounds read low 1 | locus YCR088W, strain abp1, active compounds read low 1.01 | locus YDL005C, strain med2, active compounds read low 1.02 | locus YDL035C, strain GPR1, active compounds read low 1.03 | locus YDL040C, strain nat1, active compounds read low 1.01 | locus YDL074C, strain BRE1, active compounds read low 1.07 | locus YDL101C, strain DUN1, active compounds read low 1.04 | locus YDL134C, strain PPH21, active compounds read low 1.04 | locus YDL185W, strain tfp1, active compounds read low 1.02 | locus YDL192W, strain arf1, active compounds read low 1.02 | locus YDR001C, strain nth1, active compounds read low 1 | locus YDR069C, strain doa4, active compounds read low 1.02 | locus YDR101C, strain arx1, active compounds read low 0.99 | locus YDR137W, strain rgp1, active compounds read low 1.12 | locus YDR159W, strain sac3, active compounds read low 1.03 | locus YDR162C, strain NBP2, active compounds read low 1.04 | locus YDR195W, strain ref2 0.986 | locus YDR297W, strain sur2, active compounds read low 1.02 | locus YDR318W, strain mcm21, active compounds read low 1.02 | locus YDR334W, strain swr1, active compounds read low 1 | locus YDR335W, strain msn5, active compounds read low 1 | locus YDR388W, active compounds read low 1.02 | locus YDR392W, strain spt3, active compounds read low 1.03 | locus YDR502C, strain sam2, active compounds read low 1.04 | locus YEL003W, strain gim4, active compounds read low 1 | locus YEL037C, strain rad23, active compounds read low 1 | locus YEL061C, strain CIN8 (second series), active compounds read low 1.01 | locus YER015W, strain faa2, active compounds read low 1.01 | locus YER016W, strain bim1, active compounds read low 1.02 | locus YER110C, active compounds read low 1.02 | locus YER111C, strain swi4, active compounds read low 1.02 | locus YER155C, strain BEM2 (second series), active compounds read low 1.01 | locus YER155C, strain BEM2, active compounds read low 1 | locus YER167W, strain BCK2, active compounds read low 1 | locus YFR010W, strain ubp6, active compounds read low 1.01 | locus YGL078C, strain dbp3, active compounds read low 1.05 | locus YGL086W, strain mad1, active compounds read low 1.01 | locus YGL167C, strain pmr1, active compounds read low 1.02 | locus YGL173C, strain kem1, active compounds read low 1.03 | locus YGL227W, strain vid30, active compounds read low 1.01 | locus YGL240W, strain doc1, active compounds read low 1 | locus YGL248W, strain PDE1, active compounds read low 1.02 | locus YGL253W, strain hxk2, active compounds read low 1.02 | locus YGR078C, strain PAC10, active compounds read low 1.05 | locus YGR135W, strain pre9, active compounds read low 1.07 | locus YGR252W, strain gcn5, active compounds read low 1.13 | locus YHR013C, strain ard1, active compounds read low 1.04 | locus YHR027C, strain rpn1, active compounds read low 1.02 | locus YHR030C, strain SLT2, active compounds read low 1.01 and 1.04 | locus YHR079C, strain IRE1 (second series), active compounds read low 1.01 | locus YHR079C, strain IRE1, active compounds read low 1.02 | locus YHR094C, strain hxt1, active compounds read low 1.01 | locus YHR129C, strain ARP1, active compounds read low 1.02 | locus YHR142W, strain chs7, active compounds read low 1.01 | locus YHR200W, strain rpn10, active compounds read low 1.02 | locus YIL066C, strain RNR3, active compounds read low 1.02 | locus YIL073C, strain SPO22, active compounds read low 1.06 | locus YIL125W, strain kgd1, active compounds read low 0.995 | locus YIR030C, strain dcg1, active compounds read low 1.02 | locus YJL092W, strain hpr5, active compounds read low 1 | locus YJL095W, strain BCK1 (second series), active compounds read low 1.01 | locus YJL095W, strain BCK1, active compounds read low 1.07 and 1.03 | locus YJL115W, strain asf1, active compounds read low 1.01 | locus YJL129C, strain trk1, active compounds read low 1.03 | locus YJL134W, strain LCB3, active compounds read low 1.01 | locus YJL154C, strain vps35, active compounds read low 1.02 | locus YJL164C, strain tpk1, active compounds read low 1.01 | locus YJL166W, strain qcr8, active compounds read low 1.01 | locus YJL168C, strain set2, active compounds read low 1.02 | locus YJL187C, strain SWE1 (second series), active compounds read low 1.05 | locus YJL187C, strain SWE1, active compounds read low 1.01
